The values below come from PubChem BioAssay AID2585 (National Center for Advancing Translational Sciences (NCATS), 2010).

This test concerns the target RecQ-like DNA helicase BLM (Homo sapiens) (UniProt P54132). The test is described as follows: qHTS Confirmation Assay for Inhibitors of Bloom's syndrome helicase (BLM). Also: nearly all actives have a fitted effect of over 45% in size. As to conditions: BLM DNA unwinding, fluorescence quenching, biochemical. From the text:
Survival of cells and the faithful propagation of the genome depend on elaborate mechanisms of detecting and repairing DNA damage. Treatment of advanced cancer relies on radiation therapy or chemotherapy, which kill cancer cells by causing extensive DNA damage. It is often found, that cancer cells develop resistance to therapy through enhanced activity of DNA repair functions; this has led to an increased interest in developing drugs that interfere with DNA repair, which could sensitize cancer cells to conventional therapy. This validation qHTS assay pertains to human BLM, which is important in resolving abnormal DNA structures formed during replication or homologous recombination. Shutting down the expression of BLM leads to chromosomal instability and higher radiation sensitivity in cultured cells. The validation assay was a fluorescence quenching based kinetic qHTS for BLM Helicase DNA unwinding. The activity was measured as ATP-dependent separation of a 20-bp DNA duplex extended by 30-nt single-stranded tails (forked duplex). The forked DNA substrate was tagged with rhodamine fluorophore (carboxytetramethyl rhodamine, TAMRA) and BHQ-2 (Black Hole Quencher 2) dark quencher. Strand separation results in an increase in the fluorescence of TAMRA (excitation 525 nm, emission 598 nm). […]
Background: In qHTS, concentration-response curves come from the screen itself.

The structures appear in SMILES notation. The list shows a part of the results. Records with an inconclusive call do not appear. Calls of active or inactive are those of the source. Calls follow the shape of the dose curve; as a rule, active = well fitted inhibition curve with a large enough effect; inconclusive = small, poorly fitted or top-dose-only effect; inactive = no such curve, though single readings can be large or run the other way.
Potency is read from the fitted curve at half-maximal effect.

Chain of RecQ-like DNA helicase BLM (Homo sapiens) (P54132 whole entry, looked up): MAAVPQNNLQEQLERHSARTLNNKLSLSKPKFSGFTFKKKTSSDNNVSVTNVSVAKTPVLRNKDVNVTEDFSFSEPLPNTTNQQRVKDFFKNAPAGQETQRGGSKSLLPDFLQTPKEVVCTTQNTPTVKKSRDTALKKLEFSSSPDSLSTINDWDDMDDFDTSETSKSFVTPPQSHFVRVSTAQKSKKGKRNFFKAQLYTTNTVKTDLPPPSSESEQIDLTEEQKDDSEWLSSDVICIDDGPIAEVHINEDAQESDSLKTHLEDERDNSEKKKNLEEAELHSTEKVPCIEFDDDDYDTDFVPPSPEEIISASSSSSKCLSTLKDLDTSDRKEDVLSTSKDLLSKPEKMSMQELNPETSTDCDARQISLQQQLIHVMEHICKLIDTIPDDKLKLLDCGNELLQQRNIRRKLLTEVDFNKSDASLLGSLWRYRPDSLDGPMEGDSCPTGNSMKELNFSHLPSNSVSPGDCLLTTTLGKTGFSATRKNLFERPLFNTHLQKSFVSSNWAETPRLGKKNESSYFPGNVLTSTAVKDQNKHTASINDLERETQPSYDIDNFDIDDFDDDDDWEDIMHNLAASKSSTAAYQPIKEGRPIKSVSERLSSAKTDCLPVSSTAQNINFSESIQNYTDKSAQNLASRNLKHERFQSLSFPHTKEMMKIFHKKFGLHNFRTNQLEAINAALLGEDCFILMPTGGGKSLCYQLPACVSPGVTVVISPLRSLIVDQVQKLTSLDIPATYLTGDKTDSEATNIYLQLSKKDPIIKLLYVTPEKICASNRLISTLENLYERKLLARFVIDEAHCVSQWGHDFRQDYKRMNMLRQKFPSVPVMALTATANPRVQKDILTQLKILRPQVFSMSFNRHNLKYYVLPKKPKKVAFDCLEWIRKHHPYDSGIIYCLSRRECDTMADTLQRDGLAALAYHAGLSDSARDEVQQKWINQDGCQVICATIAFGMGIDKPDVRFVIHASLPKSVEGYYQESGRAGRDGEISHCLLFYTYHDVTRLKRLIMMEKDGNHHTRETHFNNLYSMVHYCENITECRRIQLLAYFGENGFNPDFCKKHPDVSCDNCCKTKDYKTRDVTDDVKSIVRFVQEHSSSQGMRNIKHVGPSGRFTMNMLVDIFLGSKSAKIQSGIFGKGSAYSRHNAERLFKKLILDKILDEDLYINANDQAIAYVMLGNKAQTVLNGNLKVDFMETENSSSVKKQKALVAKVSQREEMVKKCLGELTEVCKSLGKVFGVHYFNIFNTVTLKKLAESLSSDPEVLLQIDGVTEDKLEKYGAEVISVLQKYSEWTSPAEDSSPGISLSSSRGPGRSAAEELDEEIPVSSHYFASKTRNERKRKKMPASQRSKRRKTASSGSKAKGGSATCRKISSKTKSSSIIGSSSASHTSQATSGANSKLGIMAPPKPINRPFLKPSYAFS

As for `O=C(O)c1cc[c]([Sb](=[O])([OH])[OH])cc1[N+](=O)[O-]`, the Potency was 8.57 µM (active).
